Reference: paper PMC4336329 (PLoS ONE, 2015)
In all, about 310,000 compounds went through this assay and about 2,200 (0.71%) showed an effect of 50% or more. The effect is printed as a negative number. This excerpt belongs to a sample that is enriched for strong results.

target: human ether-à-go-go-related gene (hERG) potassium channel (human, UniProt Q12809); assay: primary screen, population patch clamp on CHO cells stably expressing hERG; higher = less effect of the substance
Sequence (Q12809 whole entry, looked up): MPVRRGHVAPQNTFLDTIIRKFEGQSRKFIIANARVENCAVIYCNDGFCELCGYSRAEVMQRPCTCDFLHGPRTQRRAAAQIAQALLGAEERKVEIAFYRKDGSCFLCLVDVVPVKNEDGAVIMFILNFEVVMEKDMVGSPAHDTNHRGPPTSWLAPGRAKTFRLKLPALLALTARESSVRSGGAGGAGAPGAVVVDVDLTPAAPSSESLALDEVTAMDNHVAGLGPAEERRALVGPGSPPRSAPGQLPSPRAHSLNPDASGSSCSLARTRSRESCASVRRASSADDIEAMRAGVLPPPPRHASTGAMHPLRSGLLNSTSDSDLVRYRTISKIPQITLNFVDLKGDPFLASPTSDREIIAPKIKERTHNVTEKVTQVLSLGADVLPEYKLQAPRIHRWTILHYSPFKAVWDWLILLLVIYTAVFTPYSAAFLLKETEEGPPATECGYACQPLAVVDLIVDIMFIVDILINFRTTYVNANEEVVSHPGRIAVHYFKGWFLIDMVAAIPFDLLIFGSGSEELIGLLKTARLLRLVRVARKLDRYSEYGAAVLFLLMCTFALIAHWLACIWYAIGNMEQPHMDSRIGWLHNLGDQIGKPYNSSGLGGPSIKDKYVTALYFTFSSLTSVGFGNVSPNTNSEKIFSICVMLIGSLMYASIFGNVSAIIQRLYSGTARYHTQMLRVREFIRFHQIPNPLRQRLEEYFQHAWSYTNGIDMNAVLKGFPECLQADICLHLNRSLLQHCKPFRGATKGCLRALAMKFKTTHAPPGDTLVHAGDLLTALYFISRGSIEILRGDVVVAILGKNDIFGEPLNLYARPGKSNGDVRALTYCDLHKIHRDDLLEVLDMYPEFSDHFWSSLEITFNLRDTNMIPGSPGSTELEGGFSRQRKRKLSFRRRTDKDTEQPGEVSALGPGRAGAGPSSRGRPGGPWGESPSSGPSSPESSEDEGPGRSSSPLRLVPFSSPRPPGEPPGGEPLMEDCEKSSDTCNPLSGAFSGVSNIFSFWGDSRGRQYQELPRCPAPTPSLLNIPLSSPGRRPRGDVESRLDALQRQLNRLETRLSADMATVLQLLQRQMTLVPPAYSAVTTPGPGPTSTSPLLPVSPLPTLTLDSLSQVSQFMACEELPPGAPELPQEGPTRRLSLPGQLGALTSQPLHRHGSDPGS

Row | Structure (SMILES) | hERG current change (%, negative = inhibition) at 1uM
1 | COc1cc(OC)cc(C(=O)NNC(=O)c2ccc(S(=O)(=O)N(C)c3ccccc3OC)cc2)c1 | 13.2%
2 | O=C(NCc1ccccc1)c1ccc(NC(=O)c2ccco2)cc1 | 5.4%
3 | COc1ccc(C2c3ccc(O)cc3Oc3ncn4nc(-c5ccncc5)nc4c32)cc1OC (stereo not drawn) | -0.788%
4 | Cc1onc(-c2ccccc2Cl)c1C(=O)N1CCN(c2ccccc2)CC1 | 1.1%
5 | CC(C)CNS(=O)(=O)c1ccc(CCC(=O)N2CCN(c3ccccc3)CC2)cc1 | -61.5%
6 | CC(=O)Nc1ccc(S(=O)(=O)N2CCN(c3nc(C)cc(C)n3)CC2)cc1 | 14.9%
7 | COc1ccc(Nc2nc(N)c(C(=O)c3ccc(OC)cc3)s2)cc1 | -5.28%
8 | COc1ccc(-c2csc(NC(=O)CCNC(=O)c3ccco3)n2)cc1OC | -3.11%
9 | O=C(NCCCn1ccnc1)/C(=C\c1cccnc1)NC(=O)c1ccccc1Br | 9.44%
10 | CC(C)Oc1cccc(C(=O)C2CCCN(C(=O)c3cncs3)C2)c1 (stereo not drawn) | 4.28%
11 | Cc1cccc(N2C(=O)NC(=O)/C(=C\c3cnn(-c4ccccc4)c3)C2=O)c1 | 12.6%
12 | Nc1[nH]c(N=NC(=O)c2ccccc2)c2ccccc12 | 10.1%
13 | CCOC(=O)c1oc2ccc(S(=O)(=O)Nc3ccc4c(c3)n(C)c(=O)n4C)cc2c1C | 2.26%
14 | CCOC(=O)C(NC(C)=O)(Nc1ccc(S(=O)(=O)Nc2ncccn2)cc1)C(F)(F)F (stereo not drawn) | 18.1%
15 | CC(=O)c1ccc(N2CCN(c3ccccc3O)CC2)c([N+](=O)[O-])c1 | 12.9%
16 | CC(=O)N1CCN(CCN=CC2=C(O)CC(c3cccs3)CC2=O)CC1 (stereo not drawn) | 10.4%
17 | CCn1c(=N)n(CCOc2ccc(OC)cc2)c2ccccc21 | -25.5%
18 | COc1ccc(C(=O)NC2CC2)cc1OC1CCN(Cc2cc(C)cc(C)c2)CC1 | -57.7%
19 | c1ccc(-c2noc(-c3cccs3)n2)nc1 | 7.74%
20 | Cc1ccc(SC[C@H](c2ccccc2)N2CCN(CCc3ccccc3)CCC2=O)cc1 | -10.2%
21 | O=C(c1cc2ccccc2o1)c1nc2c(n1O)CCCCC2 | 9.78%

Row | Structure (SMILES) | hERG current change (%, negative = inhibition) at 1uM
22 | COc1ccc(N2CCN(CC(O)COc3ccc(F)cc3)CC2)cc1.Cl (stereo not drawn) | -47.8%
23 | COc1ccc(CNC(=O)C2CSC(c3ccc(OC)cc3)N2C(C)=O)cc1 (stereo not drawn) | 5.4%
24 | O=c1cc(CN2CCN(S(=O)(=O)/C=C/c3ccccc3)CC2)c2ccc(O)cc2o1 | -29.8%
25 | CS(=O)(=O)Nc1ccc(C(=O)N2CCN(c3ccccc3)CC2)cc1 | -31.4%
26 | CCCCn1c(N)c(C(=O)NCCN2CCOCC2)c2nc3ccccc3nc21 | -21%
27 | N=c1c(S(=O)(=O)c2ccccc2)cc2c(=O)n3ccccc3nc2n1C1CCCC1 | 8.93%
28 | CCOc1ccc(NC(=O)CN2CCN(CC(=O)Nc3ccc(F)c(F)c3)CC2)cc1 | -87.9%
29 | CCN(CC)CCCNC(=O)C1CCC(CNS(=O)(=O)c2c(C)cc(C)cc2C)CC1 (stereo not drawn) | 12.6%
30 | CCN(CC)S(=O)(=O)c1ccc(N2CCOCC2)c(NS(=O)(=O)c2cc(C(C)(C)C)ccc2C)c1 | 6.68%
31 | COc1ccccc1NC(=O)N1CCN(c2ccc3nnc(-c4ccc(F)cc4)n3n2)CC1 | 13.5%
32 | Cc1ccc2nc(N3CCN(C(=O)c4ccco4)CC3)sc2c1 | -7.42%
33 | O=C(NCCc1nc2ccccc2[nH]1)/C(=C/c1ccc2c(c1)OCO2)NC(=O)c1ccccc1 | -14.2%
34 | CNC(=S)N(CCc1c(C)[nH]c2ccc(C)cc12)Cc1ccco1 | -2.69%
35 | CCCn1c2c(c(=N)c3c1CCC3)CCCC2.I | 6.36%
36 | CC(=O)N1CCOc2ccc(S(=O)(=O)Nc3ccc(C)cn3)cc21 | 4.68%
37 | Cc1ccc(S(=O)(=O)NCCC(=O)NNC(=O)c2ccccc2O)cc1C | -9.68%
38 | COCC(=O)N1CCCC(C(=O)c2ccc(-c3ccccc3)cc2)C1 (stereo not drawn) | 0.927%
39 | O=C(Cn1nc(C(=O)O)c2ccccc2c1=O)Nc1ccc2c(c1)C(=O)c1ccccc1C2=O | 6.96%
40 | Cc1ccc(NC(=O)COC(=O)Cn2cnc3c2c(=O)n(C)c(=O)n3C)c(Cl)c1 | 13.3%
41 | COc1ccccc1CNC(=O)CSc1nc2ccccc2c(=O)n1CCCN1CCOCC1 | -6.17%
42 | CC(=O)NCCC(=O)N(C)CC1CCN(CCc2cccc(C(F)(F)F)c2)CC1 | 12.5%

Row | Structure (SMILES) | hERG current change (%, negative = inhibition) at 1uM
43 | CN(C)S(=O)(=O)c1ccc(C(=O)NCC(C)(C)CN=C2NS(=O)(=O)c3ccccc32)cc1 | 1.35%
44 | COCCCNCCCCOc1ccc(Br)cc1Cl.O=C(O)C(=O)O | -61.5%
45 | O=C(c1ccc2c(c1)OCO2)C1CCCN(Cc2cn[nH]c2-c2ccccc2)C1 (stereo not drawn) | -67.3%
46 | c1ccc(-c2nc(NCCCN3CCOCC3)c3ccccc3n2)cc1 | 3.18%
47 | O=C(NCCCn1ccnc1)C(=O)c1c[nH]c2ccccc12 | 3.2%
48 | CCOC(=O)C1CCN(C(=O)c2sc3nc(C)nc(N4CCC(C)CC4)c3c2C)CC1 | -1.96%
49 | COc1ccc(NC(=S)N2CCN(c3ccc([N+](=O)[O-])cc3)CC2)cc1OC | -82.2%
50 | COc1ccccc1C(=O)Nc1ccccc1N1CCN(C(=O)c2ccc(Cl)cc2)CC1 | -85.2%
51 | Cc1ccnc(NC(=O)Cn2cc([N+](=O)[O-])cn2)c1 | 10.4%
52 | O=C(N/N=C(\CC(=O)c1cccs1)C(F)(F)F)c1cccnc1 | 12.7%
53 | CCN(CC)S(=O)(=O)c1ccc(-n2cnc3cc(C)c(C)cc32)nc1 | 14.1%
54 | O=C(/C=C/c1ccc(F)cc1)NCCCN1CCN(CCCNC(=O)/C=C/c2ccc(F)cc2)CC1 | -72.5%
55 | Cn1c(=NC(=O)C2CC2)sc2cccc(F)c21 | 1.19%
56 | COc1ccc(NC(=O)C/C(C)=N/NC(=O)C(=O)NC2CCCCC2)c(OC)c1 | -3.65%
57 | Cc1ccc(C(=O)N2CCN(c3ccccc3)CC2)cc1NC(=O)c1ccco1 | 1.43%
58 | COc1ccc(-c2nnn(Cc3nc(N)nc(N4CCOCC4)n3)n2)cc1OC | 3.65%
59 | CCOc1ccccc1C(=O)NC1CCN(CC(=O)Nc2cc(OC)ccc2OC)CC1 | -25.6%
60 | CC1(C)C2CC=C(/C=N/NC(=O)C(N)=O)C1C2 (stereo not drawn) | 10.3%
61 | COc1ccc(CN2CCC(n3nccc3NC(=O)CCOc3ccccc3)CC2)cc1C | -16.2%
62 | CCCCCN1C=CC=C/C1=C\C=C(C#N)C#N | -28.2%
63 | Cc1ccc(C(=O)N/C(=C\c2ccc(Cl)cc2)C(=O)NCCCN2CCOCC2)cc1 | -78.6%

Row | Structure (SMILES) | hERG current change (%, negative = inhibition) at 1uM
64 | COc1cccc(OCC(O)CN2CCC(C)CC2)c1.Cl (stereo not drawn) | 3.42%
65 | CN(Cc1ccccc1)C(=O)CCc1ccccc1 | 13.8%
66 | Cc1ccc(Cl)c2sc(N3CCN(C(=O)c4ccco4)CC3)nc12 | -0.903%
67 | C#CCOCCOCCOCCNc1nc(N2CCN(C(=O)[C@H](CCC(=O)O)n3cc(C(N)Cc4ccc(O)cc4)nn3)CC2)nc(N2CCN(C(=O)[C@H](CCC(=O)O)n3cc(C(N)Cc4ccc(O)cc4)nn3)CC2)n1.Cl (stereo partly drawn) | 12.3%
68 | COC(=O)c1ccc(CN2CCC(Oc3ccc(C(=O)N4CCCCC4)cc3)CC2)cc1 | -11.3%
69 | CCC(NS(=O)(=O)c1ccc(C)cc1)C(=O)Nc1ccc(NC(C)=O)cc1 (stereo not drawn) | -1.54%
70 | O/N=C(\COc1ccccc1O)c1ccccc1 | -0.796%
71 | CN(C)CCCN(C(=O)COc1ccc(Cl)cc1)c1nc2c(F)cccc2s1.Cl | -16.9%
72 | COc1cccc(CNC(=O)CCC2CCCN(c3cc(C)nc(N4CCCC4)n3)C2)c1 (stereo not drawn) | -74%
73 | CC(Oc1ccccc1)C(=O)Nc1ccc(S(=O)(=O)N2CCCC2)cc1 (stereo not drawn) | 16.8%
74 | Cc1oc(-c2cccc(Cl)c2)nc1CN1CCC(C(=O)NCc2ccco2)CC1 | -70.4%
75 | O=C(Cn1c(=O)c(C(F)(F)F)nc2ccccc21)N1CCC2(CC1)OCCO2 | -0.212%
76 | N=c1n(CCOc2ccccc2)c2ccccc2n1CCN1CCOCC1 | -10%
77 | COc1ccc(NC(=O)NCCCN2CCC(Cc3ccccc3)CC2)cc1 | -82.2%
78 | CC(C)OC(=O)COc1cc(O)c2c(=O)cc(-c3ccccc3)oc2c1 | 10.8%
79 | O=C1CC(Nc2ccc(N3CCOCC3)cc2)C(=O)N1c1ccccc1F (stereo not drawn) | 3.19%
80 | CSc1ccc(C(=O)C2CCCN(Cc3cccc4nccnc34)C2)cc1 (stereo not drawn) | -82%
81 | Cc1cc(C)c2c(CN3CCN(C/C=C/c4ccccc4)CC3)cc(=O)oc2c1 | -41.5%
82 | Cc1ccc(CN2CCN(CC(=O)N=Nc3c(O)[nH]c4ccccc34)CC2)cc1 | -75.3%
83 | Cc1cccc(CN2CCN(CC(=O)NCCCN3CCN(c4ccc(F)cc4)CC3)C2=O)c1 | -54.5%
84 | O=[N+]([O-])c1cc2c(cc1CN1CCN(c3ccc(F)cc3)CC1)OCO2 | 7.89%
